This is an account of results in PubChem BioAssay.

Active and inactive are the calls of the source.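 How the source made its calls, unless noted: active means inhibition at or above 50% at 10 µM; inactive means inhibition below 50%.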

As a reminder, the inhibition is the change of the read-out against control, counted positive when it falls.

The nature of experiment [1]: inhibitors of TNFa-induced NFkB p65 translocation, primary screen, imaging, HUVEC, MLSMR starter and 10KST1 sets (AID 438;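 active means inhibition above 20% together with a positive visual image hit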;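 further: compound added about 3h40 before a 20 min TNFalpha stimulation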;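 on inhibition: signal is the nuclear over cytoplasmic p65 intensity ratio per well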). Particulars: HUVEC TNFa-induced p65 nuclear translocation; cell count: measured here: nuclei count (cytotoxicity indicator), at 2.08 µM; inhibition: at 2 µM, stronger effect = higher value, 0% TNFa-plus-vehicle, 100% no-TNFa wells.
Experiment [2] can be described thus: inhibitors of mutant huntingtin aggregation, primary screen, imaging, exon1htt(103Q)mCFP cells, high-content imaging (AID 483;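 active means visual image review flags a hit and inhibition of aggregation exceeds 20%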;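 further: compound exposure lasted 3 days before fixation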;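 on nuclei count: percent of the per-plate median nuclei count of sample wells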). Particulars: exon1htt(103Q)mCFP cell line, aggregate imaging, at 2 µM; inhibition of aggregation: stronger effect = higher value; nuclei count: measured here: cell count, toxicity.
Experiment [3] in a line: inhibitors of E-selectin induction by TNFa, primary screen, imaging, HUVEC, immunofluorescence, MLSMR starter and 10KST1 sets (AID 487;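 active means visually confirmed hit in the image check and inhibition above 20%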;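 on inhibition: signal is fraction of cell area covered by stained E-selectin grains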;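 on nuclei count: 100% = median nuclei count of all wells on the same plate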). The note with it: HUVEC TNFalpha-induced E-selectin immunofluorescence imaging, at 2 µM; inhibition: stronger effect = higher value; nuclei count: measured here: cell number, toxicity.
Experiment [4] deals with Voltage-gated potassium channel subunit beta-2 (Rattus norvegicus) (UniProt P62483). The experiment in a line: KvBeta enzyme negative modulators, primary screen, biochemical, NADPH fluorescence (AID 622;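 active means fluorescence slope higher than the sample average by over 3 SD, cut at about -0.22 in these data, passing the limit was not always enough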;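 further: slope of raw intensity against log time taken from 70 to 1610 s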). Particulars: recombinant KvBeta, 4-cyanobenzaldehyde reduction, at 10 µM, stronger effect = higher value.
Experiment [5] shares this target. The experiment is described as follows: KvBeta positive modulators, primary screen, biochemical, NADPH fluorescence (AID 623;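 active means NADPH fluorescence slope more negative than the mean of all samples by about 3 SD, 99.7% confidence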;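 further: fluorescence intensity change per second fitted from 20 to 320 s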). Particulars: Recombinant KvBeta, NADPH fluorescence decrease slope, 10 min; at 10 µM; stronger effect = lower value.
The target in experiment [6] is Alpha-2C adrenergic receptor (Homo sapiens) (UniProt P18825). The experiment in a line: modulators of alpha2C/GIRK thallium flux, primary screen, cell-based, HEK293 alpha2C/GIRK1/2 (AID 624;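 active means fluorescence slope after compound addition differing from the mean of all screened samples at 99.7% confidence, in either direction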;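 further: slope of fluorescence ratio to pre-addition baseline per second over 15 to 24 s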). The note with it: thallium flux BTC fluorescence, at 10 µM, actives lie on both sides.
Experiment [7] can be described thus: inhibitors of Sendai virus-induced IRF3 signaling, primary screen, TLR/RLR signaling modifier project, cell-based, Sendai virus stimulus, luciferase, 10K MLSCN set (AID 602276).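 Further: firefly luciferase from ISG56 promoter only with Renilla not read in this screen; 0% = Sendai virus plus DMSO and 100% = medium plus DMSO without virus.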 The note with it: HEK293 RL24 IRF3 luciferase reporter, at 10 µM, stronger effect = higher value. A general note: Reporter assays use an easily measured gene product as a stand-in for the process of interest.

A short description of experiment [8]: inhibitors of poly I:C-induced TLR3 signaling, primary screen, cell-based, poly I:C stimulus, luciferase, 10K MLSCN set (AID 602277;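 active means inhibition of the reporter signal at or above 50%; inactive means inhibition below 50%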). The note with it: HEK293-TLR3 RL24 IRF3 luciferase reporter, at 10 µM, stronger effect = higher value.

Sequence of Voltage-gated potassium channel subunit beta-2 (Rattus norvegicus) (P62483 whole entry, looked up): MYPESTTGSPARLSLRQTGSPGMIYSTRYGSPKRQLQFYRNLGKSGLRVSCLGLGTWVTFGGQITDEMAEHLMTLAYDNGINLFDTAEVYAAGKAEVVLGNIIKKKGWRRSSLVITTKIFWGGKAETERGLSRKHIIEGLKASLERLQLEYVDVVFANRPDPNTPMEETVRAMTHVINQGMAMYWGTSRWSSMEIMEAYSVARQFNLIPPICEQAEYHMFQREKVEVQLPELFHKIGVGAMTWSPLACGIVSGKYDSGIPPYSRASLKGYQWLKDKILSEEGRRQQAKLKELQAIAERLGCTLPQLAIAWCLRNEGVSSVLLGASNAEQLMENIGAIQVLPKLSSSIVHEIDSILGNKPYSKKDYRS
Sequence of Alpha-2C adrenergic receptor (Homo sapiens) (P18825 whole entry, looked up): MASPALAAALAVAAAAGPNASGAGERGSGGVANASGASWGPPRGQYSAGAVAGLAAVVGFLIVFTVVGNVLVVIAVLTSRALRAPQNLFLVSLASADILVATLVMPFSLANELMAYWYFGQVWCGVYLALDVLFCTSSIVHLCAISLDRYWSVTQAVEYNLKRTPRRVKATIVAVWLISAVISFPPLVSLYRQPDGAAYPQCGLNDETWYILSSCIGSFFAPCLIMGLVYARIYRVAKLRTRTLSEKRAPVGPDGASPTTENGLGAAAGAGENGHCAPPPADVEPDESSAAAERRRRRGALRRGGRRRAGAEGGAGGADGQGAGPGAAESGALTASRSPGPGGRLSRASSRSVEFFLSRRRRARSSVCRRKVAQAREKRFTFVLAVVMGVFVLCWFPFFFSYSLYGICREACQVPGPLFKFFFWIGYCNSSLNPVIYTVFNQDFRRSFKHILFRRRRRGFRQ

As to `O=C(CSc1nc(O)cc(=O)n1-c1ccccc1)N1CCCCC1`, in experiment [1], the cell count amounted to 635. Further, the inhibition in experiment [1] was -8.1% (inactive); in experiment [3] it was -85.5% (inactive); in experiment [7], 12.3% (inactive); in experiment [8], 21% (inactive). Besides, the inhibition of aggregation in experiment [2] was -16.4% (inactive). Besides, the figures for the nuclei count in experiment [2] and in experiment [3] were 103% and 109%, respectively. In experiment [4], the fluorescence slope is -0.536 (inactive). In addition, in experiment [5], the NADPH fluorescence slope was -5.1e-05 (inactive). Besides, the slope in experiment [6] was 0.00543 (inactive).

For the compound `Cc1cc(C(=O)Nc2nnc(C(F)(F)F)s2)no1`, the cell count in experiment [1] turned out to be 342. The inhibition in experiment [1] was -4.7% (inactive); in experiment [3], -25.5% (inactive); in experiment [7] it was -1.51% (inactive); in experiment [8] it was -19.4% (inactive). For the same compound, the inhibition of aggregation in experiment [2] is -8% (inactive). Further, the values for the nuclei count in experiment [2] and in experiment [3] were 98% and 106%, respectively. Also, the fluorescence slope in experiment [4] is -0.447 (inactive). Also, the NADPH fluorescence slope in experiment [5] is 1.8e-05 (inactive). Also, the slope in experiment [6] is 0.00633 (inactive).

As to `Cn1c(=O)cc(OCCCC(=O)N2CCCCC2)c2ccccc21`, in experiment [1], the cell count was determined as 372. In addition, the inhibition is 8.3% (inactive) in experiment [1], -22.3% (inactive) in experiment [3], -4.34% (inactive) in experiment [7] and 36.6% (inactive) in experiment [8]. Also, in experiment [2], the inhibition of aggregation was -21.8% (inactive). The nuclei count came out at 96.2% in experiment [2] and 112% in experiment [3]. In addition, in experiment [4], the fluorescence slope was -0.578 (inactive). Further, the NADPH fluorescence slope in experiment [5] was 1.8e-05 (inactive). In addition, in experiment [6], the slope is 0.00683 (inactive).

For the compound `CN1C(=O)C(O)(CC(=O)c2ccc3c(c2)OCO3)c2ccccc21` (centres undefined), the cell count in experiment [1] is 340. Also, the inhibition in experiment [1] is 6% (inactive); in experiment [3], -11.1% (inactive); in experiment [7] it was 4.81% (inactive); in experiment [8], 32.2% (inactive). The inhibition of aggregation in experiment [2] was -7.9% (inactive). Also, the nuclei count in experiment [2] was 105%; in experiment [3], 108%. Further, the fluorescence slope in experiment [4] was -0.457 (inactive). In addition, the NADPH fluorescence slope in experiment [5] was 6.3e-06 (inactive). Besides, the slope in experiment [6] was 0.00347 (inactive).

Turning to `CCOC(=O)N1CCC(NC(=O)Cc2ccc(-n3c(=O)[nH]c4ccccc4c3=O)cc2)CC1`, in experiment [1], the cell count turned out to be 753. For the same compound, the inhibition in experiment [1] was -5.8% (inactive); in experiment [3] it was -35.8% (inactive); in experiment [7] it was 0.617% (inactive); in experiment [8], -10.4% (inactive). Moreover, the inhibition of aggregation in experiment [2] is -8.3% (inactive). Moreover, the nuclei count in experiment [2] is 112%; in experiment [3], 115%. The fluorescence slope in experiment [4] was -0.527 (inactive). For the same compound, the NADPH fluorescence slope in experiment [5] is -1.5e-05 (inactive). Besides, the slope in experiment [6] was 0.00585 (inactive).

In the case of `O=C(Nc1ccc2c(c1)C(=O)N(C1CCCCC1)C2=O)C1CCCO1` (centres undefined), the cell count in experiment [1] is 269. The inhibition is -11.7% (inactive) in experiment [1], 47.7% (inactive) in experiment [3], -7.34% (inactive) in experiment [7] and -20.5% (inactive) in experiment [8]. In addition, the inhibition of aggregation in experiment [2] was 9% (inactive). Moreover, the results for the nuclei count in experiment [2] and in experiment [3] were 71.5% and 43.2%, respectively. Also, in experiment [4], the fluorescence slope is -0.0454 (active). Also, the NADPH fluorescence slope in experiment [5] is 6.1e-06 (inactive). Moreover, the slope in experiment [6] was 0.00452 (inactive).

As for `CS(=O)(=O)Nc1ccccc1C(=O)O`, the cell count in experiment [1] came out at 363. Besides, the inhibition in experiment [1] was -2.1% (inactive); in experiment [3] it was -81.2% (inactive); in experiment [7], 11.5% (inactive); in experiment [8] it was 33% (inactive). Also, the inhibition of aggregation in experiment [2] is -4.3% (inactive). In addition, the nuclei count in experiment [2] was 113%; in experiment [3] it was 121%. Moreover, the fluorescence slope in experiment [4] was -0.411 (inactive). Further, the NADPH fluorescence slope in experiment [5] was -2.7e-05 (inactive). For the same compound, in experiment [6], the slope is 0.00253 (inactive).

Take `O=C(Nc1ccc(N2CCCC2)cc1)c1ccc(Br)o1`: in experiment [1], the cell count stood at 303. For the same compound, the inhibition in experiment [1] was -8.4% (inactive); in experiment [3], -59.6% (inactive); in experiment [7], -34% (inactive); in experiment [8], -152% (inactive). In addition, the inhibition of aggregation in experiment [2] was 36.8% (inactive). The nuclei count in experiment [2] was 94.4%; in experiment [3], 94.7%. Further, the fluorescence slope in experiment [4] is -0.398 (inactive). In experiment [5], the NADPH fluorescence slope is -6.5e-05 (inactive). Moreover, in experiment [6], the slope is 0.00868 (inactive).

For the compound `CC1CCC(NC(=O)C2CCN(c3cnccn3)CC2)CC1` (centres undefined), the cell count in experiment [1] stood at 579. Also, the inhibition in experiment [1] was -52% (inactive); in experiment [3] it was -108% (inactive); in experiment [7], -0.638% (inactive); in experiment [8], -2.17% (inactive). Besides, the inhibition of aggregation in experiment [2] was -0.6% (inactive). Also, the results for the nuclei count in experiment [2] and in experiment [3] were 102% and 116%, respectively. In experiment [4], the fluorescence slope was -0.575 (inactive). The NADPH fluorescence slope in experiment [5] was -6.7e-05 (inactive). Also, the slope in experiment [6] was 0.00693 (inactive).

`COc1ccc(C(=O)NCc2nc3ccccc3[nH]2)cc1OC`: in experiment [1], the cell count was 679. Further, the inhibition is -0.5% (inactive) in experiment [1], -7.5% (inactive) in experiment [3], -1.85% (inactive) in experiment [7] and 25% (inactive) in experiment [8]. Moreover, the inhibition of aggregation in experiment [2] was 6.6% (inactive). Moreover, the nuclei count in experiment [2] was 82.2%; in experiment [3], 112%. For the same compound, in experiment [4], the fluorescence slope was -0.582 (inactive). Moreover, the NADPH fluorescence slope in experiment [5] is 3.9e-06 (inactive). For the same compound, in experiment [6], the slope is 0.0061 (inactive).

On to `CCC(=O)Nc1cc(C(=O)NCC2CCCN2CC)c(OC)cc1N(C)C` (centres undefined), for which the cell count in experiment [1] worked out at 448. The inhibition in experiment [1] was -0.5% (inactive); in experiment [3] it was -37.7% (inactive); in experiment [7] it was 0.262% (inactive); in experiment [8], 6.05% (inactive). Moreover, the inhibition of aggregation in experiment [2] is -23.1% (inactive). In addition, the results for the nuclei count in experiment [2] and in experiment [3] were 98.8% and 104%, respectively. The fluorescence slope in experiment [4] is -0.525 (inactive). Also, the NADPH fluorescence slope in experiment [5] is 1.6e-05 (inactive). The slope in experiment [6] is 0.00562 (inactive).

Turning to `CN1CCN(S(=O)(=O)c2ccc(NC(=O)Nc3cccc(Cl)c3)cc2)CC1`, the cell count in experiment [1] was 468. In addition, the inhibition in experiment [1] is 0.3% (inactive); in experiment [3], 36.5% (inactive); in experiment [7], -1.37% (inactive); in experiment [8] it was -11.1% (inactive). Also, the inhibition of aggregation in experiment [2] is -4.4% (inactive). The nuclei count is 91.8% in experiment [2] and 114% in experiment [3]. In addition, the fluorescence slope in experiment [4] is -0.614 (inactive). Moreover, the NADPH fluorescence slope in experiment [5] was -3e-05 (inactive). Further, in experiment [6], the slope was 0.00476 (inactive).

Take `COc1ccc(CCn2c(-c3ccco3)nc3ccccc3c2=O)cc1OC`: the cell count in experiment [1] was found to be 425. The inhibition was -0.6% (inactive) in experiment [1], -99.5% (inactive) in experiment [3], -9.43% (inactive) in experiment [7] and -5.38% (inactive) in experiment [8]. Also, the inhibition of aggregation in experiment [2] is 2.8% (inactive). In addition, the nuclei count is 107% in experiment [2] and 120% in experiment [3]. In addition, the fluorescence slope in experiment [4] was -0.402 (inactive). Further, the NADPH fluorescence slope in experiment [5] was -6.5e-05 (inactive). The slope in experiment [6] is 0.00555 (inactive).

Turning to `Cc1c(N=C2SCC(=O)N2c2c(C)n(C)n(-c3ccccc3)c2=O)c(=O)n(-c2ccccc2)n1C`, the cell count in experiment [1] is 592. The inhibition in experiment [1] is 4.1% (inactive); in experiment [3], -66.8% (inactive); in experiment [7], 2.44% (inactive); in experiment [8], 13.3% (inactive). The inhibition of aggregation in experiment [2] is -7.8% (inactive). In addition, the values for the nuclei count in experiment [2] and in experiment [3] were 113% and 116%, respectively. Further, the fluorescence slope in experiment [4] was -0.482 (inactive). Moreover, the NADPH fluorescence slope in experiment [5] was -3e-05 (inactive). Moreover, the slope in experiment [6] was 0.00551 (inactive).
